Test results from PubChem BioAssay (NCI).
About 79,000 compounds went through this panel and 15% of them were active in at least one assay; those are over-represented in the sample as a whole. Cut-off read from the data, not from the text of the source: active = growth inhibition above about 70%; inactive = the rest.

Legend:
[1] = NCI Yeast Anticancer Drug Screen. Data for the rad50 strain (AID 155);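 note: 0% = growth of vehicle-only cultures of the same strain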; conditions: S. cerevisiae rad50 strain growth inhibition; at 50.0 µM; stronger effect = higher value
In short: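 Growth of the mutant yeast was measured after compound exposure and referenced to vehicle-treated cultures.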

[2] = NCI Yeast Anticancer Drug Screen. Data for the mec2-1 strain (AID 157); conditions: S. cerevisiae mec2-1 strain, at 50.0 µM, stronger effect = higher value
In short: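 Growth inhibition is read against vehicle-treated controls after compound exposure of the mec2-1 yeast strain, which is defective in DNA damage repair or cell cycle control.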

[3] = NCI Yeast Anticancer Drug Screen. Data for the sgs1 mgt1 strain (AID 161);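 note: 0% = growth of cultures given vehicle only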; conditions: S. cerevisiae sgs1 mgt1 strain, at 50.0 µM, stronger effect = higher value
In short: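 Growth of a repair-deficient yeast mutant was monitored after compound treatment and expressed as inhibition relative to vehicle-treated cultures.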

[4] = NCI Yeast Anticancer Drug Screen. Data for the cln2 rad14 strain (AID 165);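 note: 0% = growth equal to vehicle treated cultures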; conditions: S. cerevisiae cln2 rad14 strain, at 50.0 µM, stronger effect = higher value
In short: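 Growth inhibition, relative to vehicle-treated controls, is the read-out. The test organism is a yeast strain with defined genetic alterations, cln2 rad14.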

[5] = NCI Yeast Anticancer Drug Screen. Data for the bub3 strain (AID 167); conditions: S. cerevisiae bub3 mutant strain, at 50.0 µM, stronger effect = higher value
In short: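 Whole-cell yeast assay. The mutant strain was incubated with compounds, and growth inhibition was determined by comparison with vehicle-treated cells.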

[6] = NCI Yeast Anticancer Drug Screen. Data for the mlh1 rad18 strain (AID 175); conditions: S. cerevisiae mlh1 rad18 strain growth inhibition; at 50.0 µM; stronger effect = higher value
In short: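 Cells of a genetically altered yeast strain, deficient in DNA damage repair, were treated with compound. Their growth was then compared with that of vehicle-treated cultures to give inhibition.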

Measured: growth inhibition

CC1CCCN2C(=O)CN(Cc3ccccc3)CC(=O)N12 (configuration not stated)
inactive: [1] 9.85% | [2] -3.3% | [3] -8.55% | [4] 13.4% | [5] 3.1% | [6] -4.45%

CCOC(=O)NC(NC(=O)OCC)c1ccc(C(NC(=O)OCC)NC(=O)OCC)cc1
inactive: [1] 30.9% | [2] 13.2% | [3] 5.45% | [4] 5% | [5] 2.8% | [6] 7.9%

N#Cc1nc(Nc2cccc3ccccc23)sc1N
inactive: [1] 8.2% | [2] 14.8% | [3] 20.9% | [4] 12.1% | [5] 15.7% | [6] 51.1%

C=CCCCC1CCCNC1=O (configuration not stated)
inactive: [1] 5.05% | [2] 10.2% | [3] -8.2% | [4] 8.1% | [5] 4.05% | [6] 0.45%

COc1ncc(/C=C2\OC(=O)c3ccccc32)c(OC)n1
inactive: [1] 1.6% | [2] -16.1% | [3] 19.9% | [4] 2.6% | [5] 6.05% | [6] 16.9%

CC1OS(=O)OC1C (configuration not stated)
inactive: [1] -20.9% | [2] -23.6% | [3] -2.4% | [4] -21.7% | [5] -8.45% | [6] -0.4%

NC(CC(=O)NC(CC(=O)O)C(=O)O)C(=O)O (configuration not stated)
inactive: [1] -5.5% | [2] -1% | [3] -8.9% | [4] -56% | [5] -20% | [6] 5.2%

Nc1ccccc1N/N=C/c1ccccc1
inactive: [1] -4.3% | [2] 15.3% | [3] -15.4% | [4] -37.5% | [5] -15.3% | [6] 5.25%

CC(=O)Oc1ccc(C2(c3ccc(OC(C)=O)cc3)C(=O)Nc3ccccc32)cc1
inactive: [1] -11.2% | [2] -16.3% | [3] -5.85% | [4] -0.65% | [5] 20.8% | [6] -4.65%

Nc1ccc(C(=O)N/C(=C\c2cccc([N+](=O)[O-])c2)c2nc3ccc(Cl)cc3[nH]2)cc1
inactive: [1] -10.1% | [2] -21.4% | [3] -25.3% | [4] -17.9% | [5] 1% | [6] -15.9%

Cc1ccc2snc(C(=O)O)c2c1[N+](=O)[O-]
inactive: [1] 16.7% | [2] 0.65% | [3] 4.1% | [4] -1.65% | [5] -13.6% | [6] 8.6%

CC(N)C(C)(C)O (configuration not stated)
inactive: [1] -2.1% | [2] -13.7% | [3] 1.7% | [4] -12.8% | [5] 6.2% | [6] 0.05%

COC(=O)c1nc(=S)[nH]c(C(=O)OC)c1C(=O)c1ccc(OC)cc1
inactive: [1] -31.9% | [2] -17.6% | [3] -10.2% | [4] -7.9% | [5] -30.4% | [6] 1.2%

CC1(C)OC2(CC1C1(C)C=CC(=O)O1)CC1(O)C(CCC34CC13C(=O)OC4c1ccoc1)O2 (configuration not stated)
inactive: [1] 17% | [2] 4.25% | [3] -10.3% | [4] 24.7% | [5] 14.9% | [6] 16.8%

c1ccc(COC[C@H]2O[C@@H](c3ccccc3)C[C@@H](OCc3ccccc3)C2OCc2ccccc2)cc1 (some centres not stated)
inactive: [1] -20.3% | [2] -11.6% | [3] -1.95% | [4] -0.45% | [5] -11.6% | [6] 5.4%

Cc1ccnc(-n2c(N)cc(=O)[nH]c2=S)c1
inactive: [1] -7.15% | [2] 1.3% | [3] 10.6% | [4] -17.4% | [5] 27.6% | [6] 5.55%

N#Cc1c[nH]n2ccnc12
inactive: [1] -16.7% | [2] -20.4% | [3] -23.4% | [4] -21.7% | [5] -4.1% | [6] -17.1%

Cc1c(C)c(CC(=O)N2CC2)c(C)c(C)c1CC(=O)N1CC1
inactive: [1] -23.4% | [2] 9.75% | [3] -3.9% | [4] -26.1% | [5] 2.65% | [6] -36.2%

COc1ccc(C(C)=O)c(OC(C)=O)c1OC(C)=O
inactive: [1] 4.05% | [2] 0.95% | [3] 6.25% | [4] 10% | [5] 5.8% | [6] 17.2%

[O-][N+]1=C(c2ccccc2)C(c2ccccc2)C(c2ccccc2)O1 (configuration not stated)
inactive: [1] -13.4% | [2] 1.05% | [3] -2.4% | [4] -6% | [5] -19.1% | [6] 11.2%

CCn1c(O)c(C=Nc2ccccc2)s/c1=N/Nc1nc(C)cs1
inactive: [1] -45.3% | [2] -55.2% | [3] -25% | [4] -14.1% | [5] -26.7% | [6] -27.5%

Cc1cc2nc(C(C)(C)O)[nH]c2cc1C
inactive: [1] 0.2% | [2] -4.8% | [3] 2.8% | [4] 8.2% | [5] 1.6% | [6] 13.2%

COC(=O)c1nc(NN)[nH]c(=O)c1CCCCCc1c(C(=O)OC)[nH]c(NN)cc1=O
inactive: [1] -35.4% | [2] -6.65% | [3] -14.1% | [4] 14.9% | [5] -18.1% | [6] -8.85%

Cc1ccc(S(=O)(=O)N2CN3CN(C2)CN(S(=O)(=O)c2ccc(C)cc2)C3)cc1
inactive: [1] 0.4% | [2] -26.9% | [3] -9.15% | [4] 9.05% | [5] 6.4% | [6] -4.2%

O=C(O)c1ccc(CS(=O)c2ccccc2)c([N+](=O)[O-])c1 (configuration not stated)
inactive: [1] 8.2% | [2] -0.7% | [3] -1.45% | [4] 14.4% | [5] -4.9% | [6] 24.7%

CCCC(=O)OCC(COC(=O)CCC)OC(=O)CCC
inactive: [1] -26.8% | [2] -8.35% | [3] -17.4% | [4] 24.6% | [5] 4.9% | [6] 7.1%

O=C(O)c1cc2ccc(Cl)cc2c2cc(C(F)(F)F)ccc12
inactive: [1] 2.25% | [2] 27.8% | [3] 27.2% | [4] 50.9% | [5] 27.2% | [6] 53.7%

CCOCCC(O)CC (configuration not stated)
inactive: [1] 3.3% | [2] -31.2% | [3] -4.9% | [4] 17.7% | [5] 9.8% | [6] 14%

CC1c2c(cc(=O)n(Cc3ccccc3)c2O)C(=O)N1Cc1ccccc1 (configuration not stated)
inactive: [1] -12.6% | [2] 16.9% | [3] 3.85% | [4] 4.75% | [5] -23.6% | [6] 8.85%

Cc1ccc(C(=O)OCc2ccccc2CN2CCCCC2)cc1
inactive: [1] 1.6% | [2] -8.35% | [3] -22.6% | [4] -19.7% | [5] 3.6% | [6] 2.1%

COc1ccc(/C=N/Nc2nc(C)c3c(n2)Nc2ccccc2NC3=O)cc1
inactive: [1] -15.2% | [2] 10.2% | [3] 3.55% | [4] -1.95% | [5] -1.45% | [6] -19.8%

Clc1ccc2nsnc2c1Cl
inactive: [1] -0.1% | [2] -1.25% | [3] -3.75% | [4] -19.4% | [5] 7.8% | [6] 8.1%

CCCNC(=O)/C=C\S(=O)CCC (configuration not stated)
inactive: [1] -1.15% | [2] 2.9% | [3] 1.15% | [4] -16.5% | [5] 16.9% | [6] -2.6%

O=C(/C=C/NC(=O)OCc1ccccc1)OCc1ccccc1
inactive: [1] 9.35% | [2] -5.5% | [3] -0.9% | [4] 17.1% | [5] 3.55% | [6] 0.95%

CCN(CC)/[N+]([O-])=N/O
inactive: [1] 26.6% | [2] -14.8% | [3] -2.35% | [4] -0.6% | [5] 15.8% | [6] 16.1%

Cc1cc(O)c(/C=N/C(=S)NCCc2ccccc2)c(=O)o1
inactive: [1] -4.35% | [2] -29.5% | [3] -9.5% | [4] 10.3% | [5] 6.55% | [6] -20.6%

CC(C)N(C(=O)C12CC3CC(CC(C3)C1)C2)C(C)C
inactive: [1] 24.9% | [2] 0.45% | [3] 8.05% | [4] 13.2% | [5] 20.9% | [6] 6.15%

CC(C)OC(CCC#N)c1ccccc1 (configuration not stated)
inactive: [1] -20.1% | [2] -48.6% | [3] -33.3% | [4] -8.3% | [5] -32.9% | [6] -34.1%

Cc1ccc(C(=O)NCCN2CCCC2)c([N+](=O)[O-])c1OCc1ccccc1
inactive: [1] 6.15% | [2] -20% | [3] 4.8% | [4] -22.9% | [5] -4.85% | [6] -5.8%

O=C(Cl)CCc1ccnc2ccccc12
inactive: [1] 0.5% | [2] 3.25% | [3] 4.2% | [4] -8.45% | [5] 2.4% | [6] 11.2%

CCOCC/C(C(=O)O)=C(\CC)C(=O)O
inactive: [1] 9.15% | [2] 2.55% | [3] 0% | [4] 8.7% | [5] -22.8% | [6] 9.05%

CC(=O)Nc1ccc(NC(=O)c2ccccc2Cl)cc1
inactive: [1] -0.45% | [2] -9.15% | [3] 4.7% | [4] -6.6% | [5] 10.9% | [6] -33.1%
